# Laboratory results as given in publication PMC11006913.
# Where a chain is given by its changes, count along the chain named.
# Columns and labels:
# Assay in all cases: PBM; 200 nM protein, PBS
# Details in all cases: dsDNA, one strand shown
# NKX2-5 [1] = target: NKX2-5 (Homo sapiens, UniProt P52952 125-210, R139K)
# NKX2-4 [2] = target: T1, NKX2-4 (Homo sapiens, UniProt Q9H2Z4 175-261, P217L)
# T1 sequence: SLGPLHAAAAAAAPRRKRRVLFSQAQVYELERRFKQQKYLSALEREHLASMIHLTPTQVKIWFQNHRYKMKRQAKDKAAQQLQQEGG
# NKX2-4 [3] = target: T2, NKX2-4 (Homo sapiens, UniProt Q9H2Z4 175-261, T231S)
# T2 sequence: T1 sequence with L43P, T57S
# NKX2-4 [4] = target: T3, NKX2-4 (Homo sapiens, UniProt Q9H2Z4 175-261)
# T3 sequence: T1 sequence with L43P
# NKX2-6 [5] = target: T4, NKX2-6 (Homo sapiens, UniProt A6NCS4 118-204, R150C)
# T4 sequence: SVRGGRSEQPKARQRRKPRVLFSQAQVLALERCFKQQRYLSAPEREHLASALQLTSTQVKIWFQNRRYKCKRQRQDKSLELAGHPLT
# NKX2-4 [6] = target: T5, NKX2-4 (Homo sapiens, UniProt Q9H2Z4 175-261, R246Q)
# T5 sequence: T1 sequence with L43P, R72Q
# NKX3-2 [7] = target: NKX3-2 (Homo sapiens, UniProt P78367 192-278, P234S)
# Sequence of NKX3-2 (Homo sapiens, UniProt P78367 192-278, P234S) (P78367 192-278 P234S): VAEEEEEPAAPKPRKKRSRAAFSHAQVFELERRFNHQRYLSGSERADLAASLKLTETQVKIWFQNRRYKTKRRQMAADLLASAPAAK
# NKX2-5 [8] = target: NKX2-5 (Homo sapiens, UniProt P52952 125-210)
# Sequence of NKX2-5 (Homo sapiens, UniProt P52952 125-210) (P52952 125-210): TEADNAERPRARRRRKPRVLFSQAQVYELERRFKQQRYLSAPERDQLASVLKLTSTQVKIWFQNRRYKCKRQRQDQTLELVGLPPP
# NKX3-2 [9] = target: NKX3-2 (Homo sapiens, UniProt P78367 192-278)
# Sequence of NKX3-2 (Homo sapiens, UniProt P78367 192-278) (P78367 192-278): as the sequence (P78367 192-278 P234S) above, with S43P counted along it
# VENTX [10] = target: T6, VENTX (Homo sapiens, UniProt O95231 78-163, R121Q)
# T6 sequence: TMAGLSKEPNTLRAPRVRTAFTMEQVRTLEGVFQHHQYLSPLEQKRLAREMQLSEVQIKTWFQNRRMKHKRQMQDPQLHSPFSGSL
# VENTX [11] = target: T7, VENTX (Homo sapiens, UniProt O95231 78-163)
# T7 sequence: T6 sequence with Q44R
# VENTX [12] = target: T8, VENTX (Homo sapiens, UniProt O95231 78-163, Y115F)
# T8 sequence: T6 sequence with Y38F, Q44R
# NKX2-6 [13] = target: T9, NKX2-6 (Homo sapiens, UniProt A6NCS4 118-204)
# T9 sequence: T4 sequence with C33R
# NKX2-6 [14] = target: T10, NKX2-6 (Homo sapiens, UniProt A6NCS4 118-204, F151L)
# T10 sequence: T4 sequence with C33R, F34L
# Sequence of NKX2-5 (Homo sapiens, UniProt P52952 125-210, R139K) (P52952 125-210 R139K): as the sequence (P52952 125-210) above, with R15K counted along it
sequence,measurement,setting,value
CAAGTACC,binding signal,NKX2-5 [1],"12.5 upbm affinity estimate (log intensity, higher = more binding, comparable within an allelic series)"
same,binding signal,NKX2-4 [2],"12.4 upbm affinity estimate (log intensity, higher = more binding, comparable within an allelic series)"
same,binding signal,NKX2-4 [3],"12.8 upbm affinity estimate (log intensity, higher = more binding, comparable within an allelic series)"
same,binding signal,NKX2-4 [4],"12.4 upbm affinity estimate (log intensity, higher = more binding, comparable within an allelic series)"
same,binding signal,NKX2-6 [5],"11.6 upbm affinity estimate (log intensity, higher = more binding, comparable within an allelic series)"
same,binding signal,NKX2-4 [6],"12.9 upbm affinity estimate (log intensity, higher = more binding, comparable within an allelic series)"
same,binding signal,NKX3-2 [7],"12.5 upbm affinity estimate (log intensity, higher = more binding, comparable within an allelic series)"
same,binding signal,NKX2-5 [8],"12.3 upbm affinity estimate (log intensity, higher = more binding, comparable within an allelic series)"
same,binding signal,NKX3-2 [9],"12.6 upbm affinity estimate (log intensity, higher = more binding, comparable within an allelic series)"
TACCGGTA,binding signal,NKX2-5 [1],"8.84 upbm affinity estimate (log intensity, higher = more binding, comparable within an allelic series)"
same,binding signal,NKX2-4 [2],"9.99 upbm affinity estimate (log intensity, higher = more binding, comparable within an allelic series)"
same,binding signal,NKX2-4 [3],"10.1 upbm affinity estimate (log intensity, higher = more binding, comparable within an allelic series)"
same,binding signal,NKX2-4 [4],"9.94 upbm affinity estimate (log intensity, higher = more binding, comparable within an allelic series)"
same,binding signal,NKX2-4 [6],"10.1 upbm affinity estimate (log intensity, higher = more binding, comparable within an allelic series)"
same,binding signal,NKX2-5 [8],"8.86 upbm affinity estimate (log intensity, higher = more binding, comparable within an allelic series)"
CACGGGCC,binding signal,NKX2-5 [1],"8.73 upbm affinity estimate (log intensity, higher = more binding, comparable within an allelic series)"
same,binding signal,VENTX [10],"7.96 upbm affinity estimate (log intensity, higher = more binding, comparable within an allelic series)"
same,binding signal,VENTX [11],"8.01 upbm affinity estimate (log intensity, higher = more binding, comparable within an allelic series)"
same,binding signal,VENTX [12],"7.92 upbm affinity estimate (log intensity, higher = more binding, comparable within an allelic series)"
same,binding signal,NKX2-5 [8],"8.71 upbm affinity estimate (log intensity, higher = more binding, comparable within an allelic series)"
CACTCAAG,binding signal,NKX2-5 [1],"12.5 upbm affinity estimate (log intensity, higher = more binding, comparable within an allelic series)"
same,binding signal,NKX2-4 [2],"12.5 upbm affinity estimate (log intensity, higher = more binding, comparable within an allelic series)"
same,binding signal,NKX2-4 [3],"13 upbm affinity estimate (log intensity, higher = more binding, comparable within an allelic series)"
same,binding signal,NKX2-4 [4],"12.4 upbm affinity estimate (log intensity, higher = more binding, comparable within an allelic series)"
same,binding signal,NKX2-6 [5],"11.6 upbm affinity estimate (log intensity, higher = more binding, comparable within an allelic series)"
same,binding signal,NKX2-6 [13],"13.5 upbm affinity estimate (log intensity, higher = more binding, comparable within an allelic series)"
same,binding signal,NKX2-4 [6],"13.1 upbm affinity estimate (log intensity, higher = more binding, comparable within an allelic series)"
same,binding signal,NKX2-6 [14],"10.5 upbm affinity estimate (log intensity, higher = more binding, comparable within an allelic series)"
same,binding signal,NKX2-5 [8],"12.3 upbm affinity estimate (log intensity, higher = more binding, comparable within an allelic series)"
AAGTGGTC,binding signal,NKX2-5 [1],"12.6 upbm affinity estimate (log intensity, higher = more binding, comparable within an allelic series)"
same,binding signal,NKX2-4 [2],"12.4 upbm affinity estimate (log intensity, higher = more binding, comparable within an allelic series)"
same,binding signal,NKX2-4 [3],"12.8 upbm affinity estimate (log intensity, higher = more binding, comparable within an allelic series)"
same,binding signal,NKX2-6 [5],"11.8 upbm affinity estimate (log intensity, higher = more binding, comparable within an allelic series)"
same,binding signal,NKX2-6 [13],"13.4 upbm affinity estimate (log intensity, higher = more binding, comparable within an allelic series)"
same,binding signal,NKX2-6 [14],"10.5 upbm affinity estimate (log intensity, higher = more binding, comparable within an allelic series)"
same,binding signal,NKX3-2 [7],"12.9 upbm affinity estimate (log intensity, higher = more binding, comparable within an allelic series)"
same,binding signal,NKX2-5 [8],"12.6 upbm affinity estimate (log intensity, higher = more binding, comparable within an allelic series)"
same,binding signal,NKX3-2 [9],"12.9 upbm affinity estimate (log intensity, higher = more binding, comparable within an allelic series)"
ACGGCCTG,binding signal,NKX2-5 [1],"8.92 upbm affinity estimate (log intensity, higher = more binding, comparable within an allelic series)"
same,binding signal,NKX2-4 [2],"9.73 upbm affinity estimate (log intensity, higher = more binding, comparable within an allelic series)"
same,binding signal,NKX2-4 [3],"9.59 upbm affinity estimate (log intensity, higher = more binding, comparable within an allelic series)"
same,binding signal,NKX2-4 [4],"9.65 upbm affinity estimate (log intensity, higher = more binding, comparable within an allelic series)"
same,binding signal,NKX2-4 [6],"9.71 upbm affinity estimate (log intensity, higher = more binding, comparable within an allelic series)"
same,binding signal,NKX2-5 [8],"8.81 upbm affinity estimate (log intensity, higher = more binding, comparable within an allelic series)"
ACACTTCA,binding signal,NKX2-5 [1],"12.3 upbm affinity estimate (log intensity, higher = more binding, comparable within an allelic series)"
same,binding signal,NKX2-4 [2],"12.6 upbm affinity estimate (log intensity, higher = more binding, comparable within an allelic series)"
same,binding signal,NKX2-4 [3],"13 upbm affinity estimate (log intensity, higher = more binding, comparable within an allelic series)"
same,binding signal,NKX2-4 [4],"12.5 upbm affinity estimate (log intensity, higher = more binding, comparable within an allelic series)"
same,binding signal,NKX2-6 [13],"13.3 upbm affinity estimate (log intensity, higher = more binding, comparable within an allelic series)"
same,binding signal,NKX2-4 [6],"13.1 upbm affinity estimate (log intensity, higher = more binding, comparable within an allelic series)"
same,binding signal,NKX2-6 [14],"10.8 upbm affinity estimate (log intensity, higher = more binding, comparable within an allelic series)"
same,binding signal,NKX2-5 [8],"12.3 upbm affinity estimate (log intensity, higher = more binding, comparable within an allelic series)"
CACTTCAG,binding signal,NKX2-5 [1],"12.4 upbm affinity estimate (log intensity, higher = more binding, comparable within an allelic series)"
same,binding signal,NKX2-4 [2],"12.6 upbm affinity estimate (log intensity, higher = more binding, comparable within an allelic series)"
same,binding signal,NKX2-4 [3],"12.9 upbm affinity estimate (log intensity, higher = more binding, comparable within an allelic series)"
same,binding signal,NKX2-4 [4],"12.4 upbm affinity estimate (log intensity, higher = more binding, comparable within an allelic series)"
same,binding signal,NKX2-6 [13],"13.4 upbm affinity estimate (log intensity, higher = more binding, comparable within an allelic series)"
same,binding signal,NKX2-4 [6],"13.1 upbm affinity estimate (log intensity, higher = more binding, comparable within an allelic series)"
same,binding signal,NKX2-6 [14],"10.8 upbm affinity estimate (log intensity, higher = more binding, comparable within an allelic series)"
same,binding signal,NKX2-5 [8],"12.3 upbm affinity estimate (log intensity, higher = more binding, comparable within an allelic series)"
CGGCGCCG,binding signal,NKX2-5 [1],"9.06 upbm affinity estimate (log intensity, higher = more binding, comparable within an allelic series)"
same,binding signal,NKX2-5 [8],"9.14 upbm affinity estimate (log intensity, higher = more binding, comparable within an allelic series)"
